We go through 44 compounds from publication PMC4336329 (PLoS ONE, 2015).

The whole screen tested about 310,000 compounds, of which about 14,000 (4.5%) showed an effect of 50% or more. The effect is printed as a negative number. The entries come from a sample that favours strong results as a whole.
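Note: peak tail current of the secondary pulse compared with the same well before compound.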

In this assay the target is human ether-à-go-go-related gene (hERG) potassium channel (human, UniProt Q12809). Put plainly: primary screen, population patch clamp on CHO cells stably expressing hERG; higher = less effect of the substance.
Sequence of human ether-à-go-go-related gene (hERG) potassium channel (Q12809 whole entry, looked up): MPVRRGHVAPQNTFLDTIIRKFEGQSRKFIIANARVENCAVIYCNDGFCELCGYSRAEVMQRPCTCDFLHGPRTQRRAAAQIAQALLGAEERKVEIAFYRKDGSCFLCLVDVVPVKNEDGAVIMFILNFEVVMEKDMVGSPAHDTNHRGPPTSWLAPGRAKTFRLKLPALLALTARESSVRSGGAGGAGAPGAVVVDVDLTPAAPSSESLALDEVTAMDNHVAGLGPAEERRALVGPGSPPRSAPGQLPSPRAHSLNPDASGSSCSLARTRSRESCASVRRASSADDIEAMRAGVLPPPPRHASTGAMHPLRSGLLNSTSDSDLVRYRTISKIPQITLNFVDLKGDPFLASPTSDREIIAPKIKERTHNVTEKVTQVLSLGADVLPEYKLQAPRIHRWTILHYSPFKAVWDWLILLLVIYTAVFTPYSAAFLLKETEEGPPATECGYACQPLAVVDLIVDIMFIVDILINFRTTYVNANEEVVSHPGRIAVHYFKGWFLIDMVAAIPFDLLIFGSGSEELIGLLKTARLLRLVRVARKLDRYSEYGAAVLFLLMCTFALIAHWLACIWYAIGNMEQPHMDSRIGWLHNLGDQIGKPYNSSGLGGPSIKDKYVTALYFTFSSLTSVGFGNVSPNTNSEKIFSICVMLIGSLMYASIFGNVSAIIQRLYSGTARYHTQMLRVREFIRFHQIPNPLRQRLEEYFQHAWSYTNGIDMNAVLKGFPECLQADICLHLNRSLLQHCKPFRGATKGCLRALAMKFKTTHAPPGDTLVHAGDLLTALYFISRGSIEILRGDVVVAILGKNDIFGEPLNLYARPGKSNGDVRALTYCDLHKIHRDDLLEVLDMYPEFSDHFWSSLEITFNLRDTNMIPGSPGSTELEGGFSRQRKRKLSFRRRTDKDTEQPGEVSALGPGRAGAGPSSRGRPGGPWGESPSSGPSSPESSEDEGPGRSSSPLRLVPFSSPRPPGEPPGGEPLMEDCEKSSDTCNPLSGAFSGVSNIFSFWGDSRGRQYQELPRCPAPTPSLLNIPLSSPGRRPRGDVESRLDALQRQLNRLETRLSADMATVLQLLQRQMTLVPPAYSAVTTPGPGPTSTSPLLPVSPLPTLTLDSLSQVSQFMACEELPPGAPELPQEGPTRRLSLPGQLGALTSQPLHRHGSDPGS
With `COC(=O)C1C2c3ccccc3OC1(C)N=c1s/c(=C/c3cn(C)nc3C)c(=O)n12` (centres unmarked), the “hERG current change (%, negative = inhibition) at 10uM” value is on record as 11.2%.
In the case of `CC(=O)c1cccc(CN2CCCC(C(=O)c3ccc4c(c3)OCO4)C2)c1` (centres unmarked), the “hERG current change (%, negative = inhibition) at 10uM” value is -64.9%.
Then `Clc1ccc(/C=N/N2CCN(Cc3ccccc3Cl)CC2)cc1`, with 14.9%.
The result for `O=C(Nc1cccc(-c2nc3ccccc3[nH]2)c1)c1ccco1` reads -16.9%.
With `O=S(=O)(Nc1cccc2c1CCCC2)c1ccc(Cl)cc1`, the “hERG current change (%, negative = inhibition) at 10uM” value is reported as -9.87%.
For the compound `COc1c(C)cc(C(=O)C2CCCN(Cc3cccc4nccnc34)C2)cc1C` (centres unmarked), the “hERG current change (%, negative = inhibition) at 10uM” value is -64.5%.
Turning to `CCOC(=O)c1c(NC(=O)CN2CCN(C(=O)c3ccco3)CC2)sc(C)c1C`, the “hERG current change (%, negative = inhibition) at 10uM” value was -8.41%.
The result for `CC1=NN(C(N)=S)C(=O)C1N=Nc1c(Br)cc(Br)cc1Br` (centres unmarked) reads -8.08%.
For `Cc1nn(-c2ccccc2)c(Oc2ccccc2)c1C=O`, the “hERG current change (%, negative = inhibition) at 10uM” value amounted to -6.92%.
Then `CC1CCN(CCCNC(=O)CCNC(=O)Cn2cnc3ccccc3c2=O)CC1`, with 20.5%; and `CCOC(=O)c1c(NC(=O)C2C3CCC(O3)C2C(=O)O)sc2c1CCC(CC)C2` (centres unmarked), with -21.1%.
Then `Cc1ccc(NC(=O)C(C)Sc2nnc(C)n2C2CC2)cc1S(=O)(=O)N1CCOCC1` (centres unmarked), with -13.9%; and `CCn1c(SCC(=O)Nc2oc(-c3ccccc3)c(-c3ccccc3)c2C#N)nnc1-c1ccco1`, with -30.8%.
The result for `CCOC(=O)N1CCN(S(=O)(=O)c2ccc(C(=O)N(CCN(CC)CC)c3nc4c(C)cccc4s3)cc2)CC1.Cl` reads -24.3%; that for `CC(=O)Nc1ccc(S(=O)(=O)N2CCSC2c2ccc(C)cc2)cc1` (centres unmarked), 2.9%.
With `Cc1ccc(OCC(O)CN2CCOCC2)c(C)c1.Cl` (centres unmarked), the “hERG current change (%, negative = inhibition) at 10uM” value was 20.2%.
Take `COc1ccc(OCC(O)CN(C2CCCCC2)C2CCCCC2)cc1.Cl` (centres unmarked): the “hERG current change (%, negative = inhibition) at 10uM” value is -59.5%.
The result for `CCCCC(O)(CCN1CCOCC1)c1ccc(Cl)cc1.Cl` (centres unmarked) reads -66.5%; that for `O=C(CN1CCN(CC(=O)Nc2ccc(OCc3ccccc3)cc2)CC1)Nc1ccc(F)cc1`, -72.5%.
Turning to `Cc1ccc(-c2nnc(OCCN3CCOCC3)c3ccccc23)cc1`, the “hERG current change (%, negative = inhibition) at 10uM” value was -43.4%.
Then `O=C(OCC(=O)c1ccc([N+](=O)[O-])cc1)/C(=C\c1ccc(Cl)cc1)NC(=O)c1ccccc1`, with -64.4%.
Regarding `Cc1ccc(N(CCCCN2C(=O)c3ccccc3C2=O)C(=O)c2ccc(Cl)s2)cc1`, the “hERG current change (%, negative = inhibition) at 10uM” value is reported as 2.79%.
`CC1=N/C(=C/c2cc(Br)cc(Br)c2O)C(=O)O1`: the “hERG current change (%, negative = inhibition) at 10uM” value is on record as 17%.
As for `CC(C)NCC(O)c1ccc(C2CCCC2)cc1.O=C(O)/C=C\C(=O)O` (centres unmarked), the “hERG current change (%, negative = inhibition) at 10uM” value was -15.5%.
In the case of `O=C(Nc1ccncc1)c1ccc([N+](=O)[O-])cc1Cl`, the “hERG current change (%, negative = inhibition) at 10uM” value worked out at -3.15%.
Then `O=C(CCS(=O)(=O)c1cc(Br)cc2c1N(C(=O)C1CC1)CC2)NCC1CCCO1` (centres unmarked), with 10.8%; and `O=C(Cn1cnc2ccccc2c1=O)Nc1nnc(SCc2ccc(Cl)cc2)s1`, with 10.9%.
Then `CCCCC(=O)NC(Nc1cc(C)ccn1)(C(=O)OCC)C(F)(F)F` (centres unmarked), with 2.5%; and `c1ccc2c(N3CCCCC3)nc(N3CCCCC3)nc2c1`, with -39.1%; and `Cc1ccc(S(=O)(=O)N2CCC(Oc3ccc(-n4cnnn4)cc3)CC2)cc1`, with 0.934%.
With `Brc1nc(-c2ccccc2)nc(-c2ccccc2)c1Br`, the “hERG current change (%, negative = inhibition) at 10uM” value is -5.38%.
With `CC1CC(C)CN(CC(=O)c2cccs2)C1` (centres unmarked), the “hERG current change (%, negative = inhibition) at 10uM” value was -9.99%.
With `O=C(CN1CCN(c2ccccn2)CC1)Nc1cccc(F)c1`, the “hERG current change (%, negative = inhibition) at 10uM” value was 5.56%.
Regarding `CCOC(=O)c1cnc(SC)nc1Oc1cccc(NC(=O)c2ccc(C)cc2)c1`, the “hERG current change (%, negative = inhibition) at 10uM” value is 11.4%.
The result for `COc1ccc(C(=O)N2CCN(Cc3ccc(OC)c(OC)c3)CC2)cc1.O=C(O)C(=O)O` reads 0.702%.
With `Cc1ccccc1/C=C/C(=O)NCC(=O)N1CCC(N(C)C2CCCCC2C)CC1` (centres unmarked), the “hERG current change (%, negative = inhibition) at 10uM” value was -72.1%.
Then `CC(=O)Nc1ccc(NS(=O)(=O)c2ccc3c(c2)oc(=O)n3C)cc1`, with 20.2%; and `CN(CCOc1ccc(Cl)cc1)CC(=O)Nc1ccc(OC(F)(F)F)cc1`, with 8.27%.
Consider `CCC(C)(C)n1nnnc1C(c1cccnc1)N1CCN(c2cccc(C(F)(F)F)c2)CC1` (centres unmarked), for which the “hERG current change (%, negative = inhibition) at 10uM” value is -41%.
As for `COc1ccc([N+](=O)[O-])cc1NC(=O)c1cncc(Br)c1`, the “hERG current change (%, negative = inhibition) at 10uM” value is given as -12.2%.
For `Cc1nn(C)c(Oc2ccccc2)c1CCNC(=O)CCl`, the “hERG current change (%, negative = inhibition) at 10uM” value is recorded as 35.6%.
Then `O=C(OCc1ccc(F)cc1)c1cc(S(=O)(=O)N2CCCCC2)ccc1N1CCOCC1`, with 2.16%.
Then `CCCc1cc(=O)[nH]c(SCC(=O)c2c(N)n(C3CC3)c(=O)[nH]c2=O)n1`, with 6.85%.
Then `C[C@H](O)[C@@]1(O)CC[C@H]2[C@@H]3CC[C@@H]4C[C@H](O)CC[C@]4(C)[C@H]3CC[C@@]21C`, with -0.0961%.
